In the library only some 4.1% were active in any assay of this set; here they are far more common.
ssDAF12 agonist = S. stercoralis DAF-12 nuclear receptor activators, primary screen, cell-based, luminescence, HEK293, GRIP1 co-expression, lit1-tk-luc. Nuclear hormone receptor DAF-12 (Strongyloides stercoralis). HEK293 ssDAF-12/GRIP1 lit1-tk-luc reporter; % of 3 µM dafachronic acid response. activation, % at 6.8 µM. actives 1% (n = 370,000). AID 652126, 2013;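 active = activation above the mean over all tested compounds plus 3 SD, cut at about 0.9% in these data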;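 note: 0% = DMSO-only wells and 100% = 3 µM delta7-dafachronic acid wells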
DAX1 inh-1 = DAX1 (NR0B1) inhibitors on StAR promoter, primary screen, cell-based, luminescence, SF-1 (NR5A1), full-length DAX-1; HEK293T StAR-luciferase reporter, SF-1/DAX-1 repression relief; inhibition, % at 6.8 µM; actives 1.1% (n = 370,000);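 active = inhibition above the mean over all tested compounds plus 3 SD, cut at about 3.6% in these data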;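 note: 0% = DAX-1 cells with DMSO and 100% = cells lacking DAX-1 with DMSO; higher inhibition means more luminescence from relief of DAX-1 repression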
PolyA inhibitor = polyadenylation inhibitors in yeast reporter cells, primary screen, luminescence, S. cerevisiae; AID 1875, 2009; actives 0.02% (n = 300,000); activity score, % at 12 µM; S. cerevisiae SKY197-pL101 polyadenylation reporter, beta-gal luminescence; efflux-impaired pdr1/pdr3 knockout yeast; score 100 = 6 SD above DMSO;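 active = lowest replicate activity score at least 50, where 100 means six control SD above control mean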;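 note: yeast exposed to compound for 9 h at 30 °C; higher score means more reporter readthrough which indicates perturbed polyadenylation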
DAX1 inh-2 = DAX1 (NR0B1) inhibitors, primary screen, cell-based, HEK293, Gal4-DAX1, luciferase luminescence; HEK293 Gal4-DAX1 luciferase reporter; inhibition, % at 6.75 µM; actives 0.99% (n = 340,000);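 active = inhibition above the mean over all tested compounds plus 3 SD, cut at about 4.2% in these data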;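 note: 0% = DAX1-transfected cells with DMSO and 100% = empty-vector control cells with DMSO; inhibition shows as a rise in luminescence from relieved DAX1 repression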
Target sequence (P51843 207-470 limits assumed): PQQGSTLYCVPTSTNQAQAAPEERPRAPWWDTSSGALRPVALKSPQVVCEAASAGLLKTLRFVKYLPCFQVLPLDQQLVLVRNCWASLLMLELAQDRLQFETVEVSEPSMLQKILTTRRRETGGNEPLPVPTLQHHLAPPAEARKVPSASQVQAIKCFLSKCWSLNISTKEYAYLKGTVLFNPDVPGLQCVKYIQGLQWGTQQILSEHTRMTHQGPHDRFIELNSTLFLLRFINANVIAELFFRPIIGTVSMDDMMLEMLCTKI
hcDAF12 agonist = H. contortus DAF-12 nuclear receptor activators, primary screen, cell-based, luminescence, HEK293, lit1-tk-luc reporter; HEK293 hcDAF-12 lit1-tk-luc reporter; 0% DMSO, 100% Δ7-dafachronic acid; activation, % at 6.8 µM; actives 1.4% (n = 370,000);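 active = activation above the mean of all tested compounds plus 3 SD, cut at about 5.5% in these data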;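 note: 100% = response to 3 µM Δ7-dafachronic acid high control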
hgDAF12 agonist = H. glycines DAF-12 receptor agonists, primary screen, cell-based, luminescence, HEK293, GAL4 fusion, UAS-luciferase. Nuclear hormone receptor DAF-12 (Heterodera glycines), GAL4 fusion. HEK293 GAL4-hgDAF12 UAS-luciferase reporter, agonist luminescence; normalized to butyrate control. activation, % at 6.8 µM. actives 1.8% (n = 370,000);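 active = activation above a cutoff set at the mean of all screened compounds plus 3 SD, cut at about 10% in these data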;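 note: 0% = DMSO wells and 100% = sodium butyrate wells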
Active calls of the source: *; ! = repeats disagree.

`COc1ccccc1NC(=O)c1ccccc1NC(=O)c1cccs1` gave ssDAF12 agonist -1, DAX1 inh-1 -1, PolyA inhibitor -2, DAX1 inh-2 0, hcDAF12 agonist 1 and hgDAF12 agonist 0.
`COC(=O)c1cccc(C(=O)N2CCCC(C(=O)c3ccccc3OC)C2)c1` (stereo not drawn) gave ssDAF12 agonist -1, DAX1 inh-1 1, PolyA inhibitor 1, DAX1 inh-2 0, hcDAF12 agonist -1 and hgDAF12 agonist 1.
Screening CCC(=O)Nc1ccc(C(=O)N/N=C/c2ccccc2[N+](=O)[O-])cc1 returned ssDAF12 agonist -1, DAX1 inh-1 1, PolyA inhibitor -16, DAX1 inh-2 -1, hcDAF12 agonist -1 and hgDAF12 agonist 5.
Screening C[C@H]1CCC[C@H](O)CC(=O)c2c(O)cc(O)cc2CC(=O)O1 returned ssDAF12 agonist 0, DAX1 inh-1 -3, hcDAF12 agonist -3 and hgDAF12 agonist -9.
`CC(C)c1ccccc1NC(=O)COC(=O)COc1ccccc1[N+](=O)[O-]` gave ssDAF12 agonist 1.9*, DAX1 inh-1 0, PolyA inhibitor -1, DAX1 inh-2 3, hcDAF12 agonist -1 and hgDAF12 agonist 3.
`C[C@H]1[C@@H](OC(=O)Nc2ccccc2C(F)(F)F)CC[C@@]23CCCN2C(=O)CCC[C@@H]13` gave ssDAF12 agonist -2, hcDAF12 agonist 0 and hgDAF12 agonist 1.
Screening COc1cccc(-c2cc(C(=O)N3CCN(c4ccc(F)cc4)CC3)no2)c1 returned ssDAF12 agonist -1, DAX1 inh-1 1, PolyA inhibitor 2, DAX1 inh-2 0, hcDAF12 agonist -2 and hgDAF12 agonist -1.
For O=C(NCCc1ccc(F)cc1)c1cc2ccccn2n1 the results were ssDAF12 agonist -1, DAX1 inh-1 2, hcDAF12 agonist -1 and hgDAF12 agonist 7.
For CC(=O)Cn1nnc2sc(-c3ccccc3)cc2c1=O the results were ssDAF12 agonist 0, DAX1 inh-1 3, PolyA inhibitor -25, DAX1 inh-2 4, hcDAF12 agonist 5 and hgDAF12 agonist 13*.
CC1=C[C@@H]2[C@H]3C(=O)N(Cc4ccccc4)C(=O)[C@H]3[C@@H]1[C@@H]1O[C@@]3(C(=O)N(C)c4ccccc43)C3=C(CCCC3=O)N21 was read as ssDAF12 agonist -1, DAX1 inh-1 2, hcDAF12 agonist -1 and hgDAF12 agonist 1.
`CCCCNC(=O)c1ccc2nc(CC)c(N(CCC(C)C)CCN(C)C)n2c1` gave ssDAF12 agonist -1, DAX1 inh-1 0, hcDAF12 agonist -2 and hgDAF12 agonist -1.
CCn1c(CC(=O)Nc2ccccc2Cl)nnc1SCC(=O)NC1CCCC1 was read as ssDAF12 agonist 0, DAX1 inh-1 0, PolyA inhibitor -7, DAX1 inh-2 2, hcDAF12 agonist 0 and hgDAF12 agonist 1.
`CC(NC(=O)NC(N)=O)(C(F)(F)F)C(F)(F)F` gave ssDAF12 agonist -1, DAX1 inh-1 0, PolyA inhibitor -2, DAX1 inh-2 5.5*, hcDAF12 agonist -2 and hgDAF12 agonist 2.
`COc1ccc2c(C)cc(=O)oc2c1` gave ssDAF12 agonist -1, DAX1 inh-1 0, DAX1 inh-2 0, hcDAF12 agonist -2 and hgDAF12 agonist -1.
Fc1cccc(Cn2ccc3ccc(-c4ccc5ccn(Cc6ccccc6)c5c4)cc32)c1 was read as ssDAF12 agonist -1, DAX1 inh-1 -1, hcDAF12 agonist -1 and hgDAF12 agonist 3.
O=C1NCCN1CCN1CCC(c2cn(-c3ccc(F)cc3)c3ccc(Cl)cc23)CC1 was read as ssDAF12 agonist -2, DAX1 inh-1 -4, hcDAF12 agonist -4 and hgDAF12 agonist 0.
O=c1cc(C=NNc2ccccc2)[nH]c(=O)[nH]1 was read as ssDAF12 agonist 0, DAX1 inh-1 0, DAX1 inh-2 4.9*, hcDAF12 agonist 0 and hgDAF12 agonist -2.
CCN(CC)C(=O)Cn1cnc2sc(C(=O)Nc3cc(OC)c(OC)c(OC)c3)c(C)c2c1=O was read as ssDAF12 agonist -1, DAX1 inh-1 1, PolyA inhibitor 2, DAX1 inh-2 0, hcDAF12 agonist -1 and hgDAF12 agonist -1.
For CCN(CC)C(=O)Oc1ccc2c(=O)c(-c3ccccc3)coc2c1 the results were ssDAF12 agonist 0, DAX1 inh-1 4.1*, PolyA inhibitor -9, DAX1 inh-2 1, hcDAF12 agonist 1 and hgDAF12 agonist 11*.
For COc1cccc(NC(=S)NC(=O)c2cncc(Br)c2)c1 the results were ssDAF12 agonist -1, DAX1 inh-1 0, PolyA inhibitor -5, DAX1 inh-2 4.5*, hcDAF12 agonist 1 and hgDAF12 agonist 4.
O=C(Nc1ccccc1)c1cccc(N2CCCC2=O)c1 was read as ssDAF12 agonist -1, DAX1 inh-1 0, PolyA inhibitor 1, DAX1 inh-2 0, hcDAF12 agonist 2 and hgDAF12 agonist 12*.
`CCCc1cc(=O)oc2c3c(cc(OCC(=O)N4CCC[C@H]4C(=O)O)c12)OC(C)(C)CC3` gave ssDAF12 agonist -1, DAX1 inh-1 0, PolyA inhibitor 11, DAX1 inh-2 4.5*, hcDAF12 agonist 1 and hgDAF12 agonist 1.
For CC(C)(C)c1oc(C(=O)O)cc1CN1CCOCC1 the results were ssDAF12 agonist -1, DAX1 inh-1 0, PolyA inhibitor -21, DAX1 inh-2 0, hcDAF12 agonist -1 and hgDAF12 agonist -1.
For Nc1nc(SCc2ccccc2)sc1C(=O)N1CCCCC1 the results were ssDAF12 agonist -1, DAX1 inh-1 2, DAX1 inh-2 3, hcDAF12 agonist 4 and hgDAF12 agonist 11*.
